# Source: PubChem BioAssay (Johns Hopkins Ion Channel Center)
# KCNQ2 inh = rat KCNQ2 potassium channel inhibitors, primary screen, cell-based, CHO-K1, FluxOR thallium flux, B-score; Potassium voltage-gated channel subfamily KQT member 2 (Rattus norvegicus), O88943; 20 min; stronger effect = lower value; B-score at 10 µM; 310,000 compounds, 1.1% hits; AID 2156, 2009;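 active means fluorescence ratio B-score at most minus 3 library SDs, with starting brightness B-score within 2 library SDs, cut at about -5.5 in these data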
# KCNQ2 pot = potentiators of rat KCNQ2 potassium channel | 310,000 compounds, 0.54% hits | B-score at 10 µM | CHO-K1 KCNQ2, FluxOR thallium flux fluorescence; stronger effect = higher value | Potassium voltage-gated channel subfamily KQT member 2 (Rattus norvegicus), O88943 | AID 2239, 2010;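 active means fluorescence ratio B-score at least 3 SD of library B-scores, with initial fluorescence B-score within 3 of them, cut at about 5.3 in these data; same plate scores as AID 2156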;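 further: B-score of peak minus minimum over baseline fluorescence ratio after K+ and Tl+ stimulus; positive B-score means potentiation of KCNQ2 with more thallium influx and brighter signal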
# Kir21 confirm = mouse Kir2.1 channel blockers, retest, confirmation, cell-based, FluxOR thallium flux, duplicate | shares compounds with KCNQ2 pot | Kir2.1-expressing cells, FluxOR thallium flux fluorescence; stronger effect = lower value | Tl flux remaining, % of negative control (stronger effect = lower value), % at 10 µM | 2,300 compounds, 41% hits;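 active means Primary-screen hit whose thallium flux fell at least 3 control SD below untreated wells in both duplicates, with normal baseline fluorescence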
# HEK293 ctr = parental HEK293 activity in Kir2.1 inhibitor counter-screen. shares compounds with KCNQ2 pot. 2,300 compounds, 19% hits. parental HEK293 cells, FluxOR thallium flux fluorescence; 0% = unstimulated blank wells. FluxOR signal as % of negative control (100 = no effect), % at 10 µM;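 active means dye signal at least 3 control SD above or below untreated wells in both duplicates, raw fluorescence within 3, either direction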;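 further: percent is based on the flux ratio of peak minus minimum fluorescence over baseline F0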
# CHO-K1 Tl ctr = nonspecific thallium flux increase in parental CHO-K1, confirmation, counter-screen for KCNQ2 potentiator project, cell-based, FluxOR thallium flux, duplicate; activity increase over 3SD of controls, % at 10 µM; 1,200 compounds, 43% hits; shares compounds with KCNQ2 pot; AID 2282, 2010; parental CHO-K1 cells, FluxOR thallium flux fluorescence; zero = vehicle mean+3SD, 100% = vehicle-minus-blank window;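 active means signal rise of at least 3 SD above the untreated control mean, in both duplicate wells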;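 further: counter screen of KCNQ2 potentiator hits so any rise reflects channel-independent effects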
# KCNQ1 sel pot = human KCNQ1 channel potentiation off-target, confirmation, selectivity assay for KCNQ2 potentiator project, cell-based, CHO, FluxOR thallium flux. shares compounds with KCNQ2 pot. CHO KCNQ1 stable, FluxOR thallium flux fluorescence; beyond 3SD, as % of vehicle-control signal. activation over 3SD threshold, % at 10 µM. 1,200 compounds, 28% hits. AID 2283, 2010;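 active means fluorescence ratio rise of at least 3 SD of vehicle wells above their mean, in both replicate wells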
# KCNQ2 pot conf = rat KCNQ2 channel potentiators, confirmation, cell-based, CHO, FluxOR thallium flux, duplicate. 1,200 compounds, 68% hits. CHO-KCNQ2 cells, FluxOR thallium flux fluorescence. potentiation, less the hit threshold, % at 10 µM. shares compounds with KCNQ2 pot. AID 2287, 2010;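 active means fluorescence ratio rising 3 SD or more over the vehicle control mean in both replicates, plus primary screen hit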;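 further: peak minus minimum thallium fluorescence divided by baseline after K/Tl stimulus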
# Kir21 spec = mouse Kir2.1 channel activation off-target, confirmation, selectivity assay for KCNQ2 potentiator project, cell-based, HEK293, FluxOR thallium flux; HEK293 Kir2.1, FluxOR thallium flux fluorescence; activity over 3SD threshold, % at 10 µM; shares compounds with KCNQ2 pot; 1,200 compounds, 2% hits;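 active means fluorescence ratio rise of at least 3 SD above the vehicle-control mean, seen in both replicates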
# KCNQ2 W236L pot = potentiators of retigabine-insensitive KCNQ2 W236L, mechanism study for KCNQ2 potentiator project, cell-based, rat KCNQ2 W236L, CHO, automated patch clamp; shares compounds with KCNQ2 pot; automated patch clamp current; current increase over 3SD of negative controls (%), stronger effect = higher value, % at 25 µM; 940 compounds, 10% hits; AID 2558, 2010;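 active means current increase at least 3 SD of the untreated controls above them in both duplicate recordings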
# Numbers stand for hits; . = inactive; / = not tested or not shown. This is a sample that favours compounds with a hit; in the whole collection about 1.6% have one here.
SMILES,KCNQ2 inh,KCNQ2 pot,Kir21 confirm,HEK293 ctr,others
CSc1ccc(/C=N/NC(=O)c2cccs2)cc1,.,14,.,.,CHO-K1 Tl ctr=11;KCNQ1 sel pot=.;KCNQ2 pot conf=.;Kir21 spec=.
Cc1ccc(S(=O)(=O)N2CCOCC2)cc1C(=O)NNC(=O)c1ccoc1C,.,.,/,/,
CC(=O)c1cccc(OCc2cc(C(=O)N3C[C@@H](C)O[C@@H](C)C3)no2)c1,.,.,/,/,
COc1cc(C(C(=O)Nc2c(C)cccc2C)N(C)C(=O)c2ccc(-n3cnnn3)cc2)ccc1O (stereo not drawn),.,/,/,/,
CC(C)N(CC(O)COc1ccc(CC(N)=O)cc1)CC(O)COc1ccc(CC(N)=O)cc1 (stereo not drawn),.,.,/,/,
Cc1ccc(C2C(/C=C3/SC(=S)NC3=O)=C(c3cccs3)Oc3ccccc32)cc1 (stereo not drawn),.,5.81,.,.,CHO-K1 Tl ctr=.;KCNQ1 sel pot=.;KCNQ2 pot conf=.;Kir21 spec=.
Cc1c(Cl)cccc1Nc1ccccc1C(=O)O,.,/,/,/,
COc1ccc(/C=N/Nc2cc(C)nc3ccccc23)cc1,.,/,35%,.,
COc1cccc(CNC(=O)N[C@@H](C)C(=O)O)c1,.,/,/,/,
Cc1ccc2nc(C)cc(C(=O)N3CCCC(CO)(Cc4ccccc4C)C3)c2c1 (stereo not drawn),.,/,/,/,
NC(=O)Cn1cnc2c(nnn2-c2ccc(F)cc2)c1=O,.,/,/,/,
CCOC(=O)Cn1c(=N)n(CCOc2ccc3ccccc3c2)c2ccccc21,.,/,28%,.,
COc1ccc(/C=C2/SC(=O)N(CCC(=O)Nc3ccccc3C(=O)O)C2=S)cc1,.,/,/,/,
CS(=O)(=O)c1ccc(-c2cccc(NC(=O)c3ccco3)c2)nn1,.,/,/,/,
COc1ccc(Nc2ccc(Cl)nn2)cc1,.,.,/,/,
Cn1ncc2c(O/N=C(\N)c3ccc(C(C)(C)C)cc3)ncnc21,.,6.2,.,.,CHO-K1 Tl ctr=47;KCNQ1 sel pot=.;KCNQ2 pot conf=6.1;Kir21 spec=.;KCNQ2 W236L pot=.
CSc1ncccc1C(=O)OCC(=O)N(CC(C)C)c1c(N)n(Cc2ccccc2)c(=O)[nH]c1=O,.,/,/,/,
O=C(OCCN=C1NS(=O)(=O)c2ccccc21)c1ccccc1F,.,/,/,/,
COc1ccc(-c2ccnc(SCC(=O)c3ccc(OC)c(OC)c3)n2)cc1,.,.,/,/,
COc1cc(C(=O)NCc2ccc(S(N)(=O)=O)cc2)ccc1OCC(=O)Nc1cccc(C(F)(F)F)c1,.,.,/,/,
CC(=O)/C(C#N)=C1\NC(=O)C(Cc2ccc(C)c(C)c2)S1 (stereo not drawn),.,7.2,.,.,CHO-K1 Tl ctr=3.5;KCNQ1 sel pot=.;KCNQ2 pot conf=.;Kir21 spec=.
COC(=O)c1cn(NC(=O)Cc2ccc(OC)c(OC)c2)c(=O)c2ccccc12,.,/,/,/,
COc1ccccc1N1CCN(C(=O)c2cc3cc(C)ccc3[nH]2)CC1,.,.,/,/,
COc1ccc(Cl)cc1S(=O)(=O)N1CCC(C(=O)NCc2ccccn2)CC1,.,.,/,/,
CN1CCC(=C(c2ccccc2)c2ccc(Br)cc2)CC1,.,/,38%,.,
COC(=O)C(NC(C)=O)(Nc1nc(C)cs1)C(F)(F)F (stereo not drawn),.,/,/,/,
